Test results reported in PubChem BioAssay AID463173 (ICCB-Longwood Screening Facility, Harvard Medical School, 2010).
The whole screen tested about 52,000 compounds, of which about 4,300 (8.3%) were called active. What follows is part of a selection rich in actives, with near analogues and random picks from the rest. Unmarked numbers belong to inactive results. Rule as the data show it: active = survival mostly below about 52% (no sharp cut-off); inactive = mostly above about 56%.

Tested on: DeltatarO mutant
Experiment: growth inhibition of S. aureus wild type versus tarO mutant, primary screen, teichoic acid synthesis inhibitors, RN4220, OD600 (AID 463173)
Settings: OD600, 18 h, active compounds read low, screened at 18.75 µg/mL (by protocol)

SMILES | survival
COC(=O)c1sccc1S(=O)(=O)N1CCN(c2ccccc2OC)CC1 | 74%
COc1ccc(C2CC(=O)c3cnc4c(-c5ccccc5)c(C)nn4c3C2)cc1OC (stereo not drawn) | 54%
COc1ccc(C)cc1-n1c(-c2ccc(C)cc2)cc2c1CC(C)(C)CC2=O | 114%
O=C(N=Nc1c(O)[nH]c2ccccc12)C1CC1c1ccccc1 (stereo not drawn) | 35% (active)
CSc1ccc(CCNC(=O)Cn2nc(C)n3c(cc4sccc43)c2=O)cc1 | 88%
COC(=O)c1nc(C(=O)OC)c(C(=O)OC)nc1C(=O)OC | 95%
CCOc1c(Cl)cc(CNc2ccc3[nH]c(=O)[nH]c3c2)cc1OC | 95%
O=C(Nc1ccc2oc(-c3cccnc3)nc2c1)c1ccc(-c2cccc(Cl)c2)o1 | 50%
O=C(NCc1cccs1)c1ccc(Cn2c(SCc3ccc(F)cc3)nc3cccnc32)cc1 | 84%
CC(C)(C)OC(=O)N1CCC(c2c(C(=O)NC3CCCCC3)cnn2-c2cccc(F)c2)CC1 | 128%
Cc1cccc(NC(=O)CN2c3ccccc3S(=O)(=O)c3ccccc32)c1C | 0% (active)
CCCC(=O)N1CC(=O)Nc2ccc(Cl)cc2C1c1ccc(F)cc1 (stereo not drawn) | 50%
CCN(CC)CCn1c(=N)n(CCOc2ccccc2Cl)c2ccccc21 | 59%
CCOc1ccc2[nH]c(=O)c(CN(Cc3cccnc3)S(=O)(=O)c3ccccc3)cc2c1 | 86%
Cc1ccc(-c2nn3c(-c4ccccc4)nnc3c3ccccc23)cc1 | 86%
CCOC(=O)c1ccc(NC(=O)c2cccc3c(=O)c4c([nH]c23)CCCC4)cc1 | 60%
CCNC(=O)C1CN(S(=O)(=O)c2ccccc2)CCN1S(=O)(=O)c1ccccc1 (stereo not drawn) | 75%
COc1cccc(CSc2nc3cc(OC)c(OC)cc3c3nc(CCn4nc(C)cc4C)nn23)c1 | 60% (active)
COC(=O)c1ccc(NC(=O)CN2CCCN(Cc3ccc(Cl)cc3)S2(=O)=O)cc1 | 94%
CCc1nc2ccccc2n1CCCCOc1ccc(Cl)cc1 | -3% (active)
O=C(Nc1cccc(Cl)c1)c1cc(-c2ccc3c(c2)OCO3)on1 | 77%
CCN1CCN(C(=O)c2ccc3c(c2)N(Cc2ccccc2)C(=O)c2ccccc2S3(=O)=O)CC1 | 129%
Cc1ccc(NC(=O)Cn2nnc(-c3nc(-c4ccncc4)no3)c2N)c(C)c1 | 92%
COc1ccccc1N(CC(=O)NC1CCCCC1)C(=O)c1csnn1 | 96%

SMILES | survival
CCOc1ccc(-c2cc3nc(C4CCN(C(=O)OC(C)(C)C)CC4)c(C(=O)Nc4cccc(Cl)c4C)cn3n2)cc1 | 81%
O=C(Cn1cnc2onc(-c3ccc(F)cc3)c2c1=O)Nc1ccc(F)c(Cl)c1 | 84%
Cc1cc2nc(-c3cccc(NC(=O)COc4ccc(C(C)C)cc4)c3)oc2cc1C | 50%
Cc1cc(C)n(-c2nc3ccccc3nc2Nc2ccc(Cl)c(C(=O)OC(C)C)c2)n1 | 99%
Cc1ccc(C)c(C(=O)COC(=O)CCCC(=O)Nc2cc(C(F)(F)F)ccc2Cl)c1 | 25% (active)
COc1ccc(-c2nnc(Nc3ccc(OCC(N)=O)cc3)c3ccccc23)cc1 | 69%
COCCn1c(COc2ccc(Cl)cc2)nnc1SCC(=O)OC | 96%
CCSc1nsc(NC(=O)Nc2cccc(F)c2)n1 | 1% (active)
COc1cccc(-n2c(=O)c3sc4ccccc4c3n(CC(=O)Nc3ccc(F)cc3F)c2=O)c1 | 64%
CC(=O)N1CCc2cc(Br)cc(S(=O)(=O)CCC(=O)Nc3ccc(C)cc3Cl)c21 | 47% (active)
Cc1ccc(-c2nc(CS(=O)CC(=O)N3CCN(c4cccc(Cl)c4)CC3)c(C)o2)cc1 (stereo not drawn) | 46%
Cc1ccc2c(CC(=O)Nc3c(C(=O)c4ccc(F)cc4)oc4ccccc34)coc2c1 | 60%
COc1ccc(CNC(=O)CSc2n[nH]c(-c3ccc(OC)cc3)n2)cc1 | -5% (active)
CCOC(=O)c1cn(CC(=O)Nc2ccc(OC)cc2OC)nn1 | 83%
O=C(CS(=O)(=O)c1nc(-c2ccc(Cl)cc2)cn1-c1ccccc1)Nc1cccc(Cl)c1 | 68%
O=C(Nc1ccccc1)C1CCN(S(=O)(=O)c2ccc3c(c2)CCCN3C(=O)C2CCC2)CC1 | 95%
COc1ccccc1C(=O)OCc1cc(=O)n2nc(C3CCCCC3)sc2n1 | 97%
Oc1ccccc1-c1nc2cnccn2c1Nc1ccc(Cl)cc1 | 15% (active)
Fc1ccc(Nc2nc(Nc3ccc(F)cc3)nc(N3CCOCC3)n2)cc1 | 87%
O=C(O)c1ccc2oc(=O)n(Cc3ccccc3)c2c1 | 94%
CCN(C(=O)c1cc2c(s1)-c1c(C)cccc1OC2)c1cc(C)ccc1C | -1% (active)
COc1cccc(CNC(=O)CN(c2ccc(C)cc2)S(=O)(=O)N(C)C)c1OC | 94%
O=C(Nc1nnc(S(=O)(=O)N2CCOCC2)s1)c1ccc(F)cc1 | 78%
Cc1ccccc1-c1nnc(SCC(=O)N(C)C2CCCCC2)o1 | 67%

SMILES | survival
CCOC(=O)c1ccc(NC(=O)Nc2cc3c(cc2N2CCCC2)n(C)c(=O)n3C)cc1 | 82%
CCCCNC(=O)CCn1c(=O)c2cccn2c2cccnc21 | 103%
CCOC(=O)C1CCN(C(=O)c2ccc(-n3ccc4ccccc43)s2)CC1 | 72%
CS(=O)(=O)N(CC(=O)NCCc1ccccc1)c1cc(C(F)(F)F)ccc1Cl | 68%
Cc1ccc(/C=C/c2onc(C)c2S(=O)(=O)N2CCC(C(=O)N3CCN(c4cc(C)ccc4C)CC3)CC2)cc1 | 87%
Cc1ccccc1NC(=O)Cn1c(=O)n(Cc2ccc3c(c2)OCO3)c(=O)c2ccccc21 | 97%
Cc1cc(=O)[nH]c2nnc(SCCC(C)C)n12 | 73%
COCCNC(=O)c1nn(-c2ccc(Cl)cc2)nc1CO | 91%
CCOC(=O)c1ccc(Nc2cc(-c3ccccc3)nc(C)n2)cc1 | 50%
COc1ccc(Cl)cc1NC(=O)CSc1nc2ccccc2nc1N1CCCCC1 | 27% (active)
Cc1ccc(S(=O)(=O)N(CC(=O)Nc2ccc(Cl)cc2Cl)c2ccccc2C)cc1 | 106%
Cc1ccccc1Cn1c(CN2CCN(c3cc(Cl)ccc3C)CC2)nc2c1c(=O)[nH]c(=O)n2C | 106%
Cc1ccc(S(=O)(=O)C2(C(=O)Nc3ccc(C(C)C)cc3)CC2)cc1 | 19% (active)
O=C(Nc1cccc(Cl)c1Cl)c1cc(S(=O)(=O)N2CCCCC2)ccc1F | 72%
Cc1ccc(CNC(=O)Cn2c(=O)ccc3cc(S(=O)(=O)N4CCC(C)CC4)ccc32)cc1 | 37% (active)
CN(C)c1ccc(C(CNS(=O)(=O)c2ccc(F)cc2)N2CCCC2)cc1 (stereo not drawn) | 106%
Cc1c(C(=O)O)oc2c1-c1nn(Cc3ccccc3Cl)cc1CC2 | 80%
Cn1c(-n2cccc2)c(-c2c(-c3ccc(F)cc3)[nH]c3c2c(=O)[nH]c(=O)n3C)c(=O)[nH]c1=O | 55%
CCOC(=O)c1c(NC(=O)c2cc(OC)c(OC)c(OC)c2)sc2c1CCCC2 | 81%
CS(=O)(=O)N1CCC(n2c(C(F)(F)F)nc3cccnc32)CC1 | 47% (active)
CCOC(=O)C1CCN(C(=O)c2c(C)nn(-c3ccc(F)cc3)c2-n2cccc2)CC1 | 66%
COc1ccccc1N1CCN(C(=O)c2c3c(nc4ccccc24)C(=O)N(C2CCCCC2)C3)CC1 | 94%
CC(=O)N1C(Nc2ccc(C)cc2)CCN1c1ccccc1 (stereo not drawn) | 81%
Cc1ccc(Cn2c(C(=O)O)c(CNCc3ccc(OC(C)C)cc3)c3ccc(C)cc32)cc1 | 11% (active)

SMILES | survival
Cc1cc(C)cc(NC(=O)CCS(=O)(=O)c2ccc3nc(C)sc3c2)c1 | 50%
Cc1oc2ncn(CC(C)C)c(=O)c2c1C(=O)Nc1cc(F)ccc1F | 65%
COc1ccccc1CNC(=O)CCC1N=C2c3ccccc3N=C(SCC(=O)Nc3ccc(F)cc3)N2C1=O (stereo not drawn) | 84%
COc1ccc(N2CC(NC(=O)Cc3cccs3)CC2=O)cc1OC (stereo not drawn) | 94%
Cc1ccc(NC(=O)C2CCN(c3nnc(C)c4c(C)n(-c5ccccc5)nc34)CC2)cc1Cl | 71%
CN(C)c1ccc(CNC(=O)C2CCN(S(=O)(=O)c3ccc4c(ccn4C)c3)CC2)cc1 | 95%
COCCN1C(=O)c2[nH]nc(-c3ccccc3O)c2C1c1ccc(Cl)c(Cl)c1 (stereo not drawn) | 3% (active)
COc1ccc(CNC(=O)C(CC(C)C)NS(=O)(=O)c2ccc3c(c2)CCN3C(C)=O)cc1 (stereo not drawn) | 92%
COc1ccc(CNC(=O)CCCCCn2c(=O)[nH]c3ccccc3c2=O)cc1 | 86%
Cc1ccc(Cn2nc(C)c(NC(=O)c3cc(-c4ccc(F)cc4)on3)c2C)cc1 | 61%
O=C(CSCn1nnc2c(=O)[nH]c(Cc3ccc(F)cc3)nc21)Nc1cccc(C(F)(F)F)c1 | 64%
COc1ccc(-n2c(C)nc3c(cnn3-c3ccc(C)c(C)c3)c2=O)cc1Cl | 118%
CC(C)Cn1c(-c2cccc(Br)c2)nc2ccccc21 | 21% (active)
CCCCN(C)C(=O)Cn1ncc2c([nH]c3ccc(C)cc32)c1=O | 70%
COc1ccc(-c2cc(C(=O)Nc3c(C)n(C)n(-c4ccccc4)c3=O)no2)cc1 | 46% (active)
NNC(=O)C1CCN(S(=O)(=O)c2ccccc2N)CC1 | 95%
COc1cc(C(=O)OCc2cc(=O)n3ccsc3n2)cc(OC)c1OC | -2% (active)
CCC(=O)N1CCc2cc(OC)c(OC)cc2C1COc1ccc2c(C)cc(=O)oc2c1 (stereo not drawn) | 136%
COc1cccc(Cn2c(=O)cc(C)c3c(C)nn(C)c32)c1 | 89%
Oc1ccccc1-c1nc(/C=C/c2ccc(F)cc2)nn1-c1ccccc1 | 26% (active)
CCN(c1ccccc1)S(=O)(=O)c1cc(C(=O)Nc2ccc(Br)cc2)ccc1F | 6% (active)
